Our source for the viability loss activity score values is PubChem BioAssay AID2275 (Broad Institute, 2010).

SMILES strings stand for the structures. About 190 (0.63%) of roughly 30,000 compounds were called active. The entries come from a sample that favours actives as a whole. A number with no mark means an inactive call. Rule as the data show it: active = viability loss activity score above about 50%; inconclusive = no clear call, values can overlap the other calls; inactive = below about 35%.

The test is described as follows: cytotoxicity in HRASV12-transformed BJ fibroblasts – cell-based, luminescence, CellTiterGlo ATP, primary screen (AID 2275).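 Also: higher score means fewer live cells and less ATP luminescence.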 To be noted: BJeLR fibroblasts viability, 48 h, active compounds read high, HRASV12, hTERT and SV40 LT/ST transformed, concentration not given here. A general note: Cellular ATP, detected with luciferase, serves as a proxy for viable cell number.
Regarding `Cc1cc(C(C)(C)C)cc(S(=O)(=O)Nc2ccc(C(=O)N3CCC(C)CC3)cc2)c1C`, the viability loss activity score was -6.82%.
Take `COC(=O)C1=C(C)NC2=C(C(=O)c3ccccc32)C1c1ccc(OC)cc1` (stereo not given): the viability loss activity score was -2.35%.
Take `O=C1CC(c2ccc(F)cc2)CC(O)=C1C=NCCN1CCN(C(=S)Nc2ccccc2)CC1` (stereo not given): the viability loss activity score is 8.57%.
Take `CCCn1cc(SCC(=O)N2CCc3ccccc32)c2ccccc21`: the viability loss activity score is 1.29%.
The value for `Cc1ccc(S(=O)(=O)N(C)C[C@@H]2Oc3c(NC(=O)NC(C)C)cccc3C(=O)N([C@H](C)CO)C[C@H]2C)cc1` was 0.297%; that for `COc1cc(OC)cc(C2C(C#N)=C(N)OC(N)=C2C#N)c1` was 1.86%.
As for `O=C(Nc1cccnc1)c1cc2c(s1)-c1ccccc1CC2`, the viability loss activity score is 2.6%.
Take `CCCCn1c(-c2ccc(Br)cc2)nc2ccccc21`: the viability loss activity score is -1.15%.
Regarding `COC(OC)c1nc(SCC(=O)Nc2ccc(C(C)C)cc2)ncc1C(=O)O`, the viability loss activity score was -6.58%.
`CC[C@]1(O)C[C@@H]2CN(CCc3c([nH]c4ccccc34)[C@@](C(=O)OC)(c3cc4c(cc3OC)N(C)[C@H]3[C@@](O)(C(=O)OC)[C@H](OC(C)=O)[C@]5(CC)C=CCN6CC[C@]43[C@@H]65)C2)C1`: the viability loss activity score is 64.7% (active).
Turning to `CC(C)(C)c1nc(=S)[nH][nH]1`, the viability loss activity score is -5.55%.
With `Cc1ccc(S(=O)(=O)Nc2ccc3c(c2)C(=O)N([C@@H](C)CO)C[C@@H](C)[C@@H](CN(C)S(=O)(=O)c2ccc(C)cc2)O3)cc1`, the viability loss activity score is 3.23%.
In the case of `C=CC[C@H]1Cc2ccccc2[C@H](CC=C)N1`, the viability loss activity score was 5.12%.
With `O=C(O)C1=NN(c2ccccc2)C(=O)/C1=C/c1cccs1`, the viability loss activity score is 5.24%.
Take `COC(=O)C1=C(C)N(C)C(=S)NC1c1ccccc1` (stereo not given): the viability loss activity score is -3.34%.
For `C[C@H](CO)N1C[C@H](C)[C@H](CN(C)S(=O)(=O)c2cccs2)Oc2c(NC(=O)Nc3ccc4c(c3)OCO4)cccc2C1=O`, the viability loss activity score was 1.64%.
As for `CC(C)(C)NC(=S)N1CCn2cccc2C1c1ccccc1F` (stereo not given), the viability loss activity score is -3.87%.
The value for `CCc1c(C)c(C#N)c2nc3ccccc3n2c1-n1ccnc1` was 1.77%; that for `O=C(Nc1ccncc1)c1cccc(COc2ccc3ccccc3c2)c1` was 12.1%; that for `C[C@@H]1CN([C@H](C)CO)C(=O)c2cc(NS(=O)(=O)c3cccs3)ccc2O[C@H]1CN(C)Cc1ccncc1` was 1.52%.
On to `Cc1noc(C)c1NC(=O)Nc1ccc2c(c1)C(=O)N([C@H](C)CO)C[C@H](C)[C@H](CN(C)Cc1ccc(-c3ccccc3)cc1)O2`, for which the viability loss activity score was -1.86%.
Consider `CCOC(=O)c1cc(-c2ccc(C)cc2)n(CC(=O)NCC2CCCO2)c1C` (stereo not given), for which the viability loss activity score was -1.7%.
To `CC1CCCCN1C(=O)CSc1nc(-c2ccccc2)cc(C(F)(F)F)n1` (stereo not given) belongs -1.5%; to `CCc1ccc(NC(=O)NC(C)(C)C)cc1`, -4.47%.
Regarding `CCN(/C=C1\SC(=S)N(c2ccc(OC)cc2)C1=O)CC`, the viability loss activity score was -2.34%.
Regarding `CCOC(=O)CCN1N=C(c2ccc(CC)cc2)CCC1=O`, the viability loss activity score was -3.96%.
Regarding `CCS(=O)(=O)C(=C(Nc1ccccc1)Nc1ccccc1)S(=O)(=O)CC`, the viability loss activity score is 21.6%.
For the compound `CC(C)Nc1ccc(-n2nc3ccccc3[n+]2[O-])cc1`, the viability loss activity score is 2.31%.
To `CCCC(=O)N1CCC(c2c[nH]c3ccccc23)(c2c[nH]c3ccccc23)CC1` belongs 5.31%.
To `Cc1ccc(NC2CCCCC2NS(=O)(=O)c2ccccc2)cc1` (stereo not given) belongs 8.06%.
On to `C[C@@H]1CN([C@H](C)CO)C(=O)c2cc(NS(C)(=O)=O)ccc2O[C@H]1CN(C)C(=O)Nc1cccc2ccccc12`, for which the viability loss activity score is -0.115%.
Regarding `CC(C)c1ccc(NC(=O)c2ccc(NS(=O)(=O)c3cccs3)cc2)cc1`, the viability loss activity score is 11.3%.
Take `CCOc1ccc(NC(=O)Cn2c3c(c(-c4ccccc4)cc2=O)CCCC3)cc1`: the viability loss activity score is 3.03%.
To `CC(C)n1c(SCC(=O)O)nc2cc(Cl)ccc21` belongs 2.11%; to `CCCCS(=O)CSc1nc(-c2ccc(OC)cc2)cc(-c2ccccc2)c1C#N` (stereo not given), -8.8%.
With `CN(Cc1ccccc1)C(=O)c1cc(-c2ccc(Cl)cc2)on1`, the viability loss activity score is 3.08%.
In the case of `COc1ccc(-n2nc(C(=O)NC3CCCC(C)C3C)c3c4ccccc4n(C)c3c2=O)cc1` (stereo not given), the viability loss activity score was 0.653%.
In the case of `CCOC(=O)N1CCN(C(=O)CSc2ncnc3c2nnn3Cc2ccc(F)cc2)CC1`, the viability loss activity score is -1.44%.
As to `C[C@@H]1CN([C@H](C)CO)C(=O)c2cc(NS(=O)(=O)c3ccc(Cl)cc3)ccc2O[C@@H]1CN(C)CC1CCCCC1`, the viability loss activity score was -2.47%.
For `C[C@@H]1CN([C@@H](C)CO)C(=O)c2cccc(NC(=O)Nc3ccc(C(F)(F)F)cc3)c2O[C@@H]1CN(C)S(=O)(=O)c1ccc(F)cc1`, the viability loss activity score is -0.826%.
With `CCOC(=O)c1cc2c(C)n(-c3ccccc3)c(C)c2cc(C(=O)OCC)c1=O`, the viability loss activity score is -1.14%.
`Cc1ccc(NC(=S)Nc2ccc(C)cc2)cc1`: the viability loss activity score was 2.21%.
As for `Cc1cc(C)c2c(c1)CC(C)(C)c1[nH]c(-c3ccccc3)nc1-2`, the viability loss activity score is -0.635%.
With `C[C@H]1CN([C@@H](C)CO)C(=O)c2cc(NC(=O)Cc3cn(C)c4ccccc34)ccc2O[C@H]1CN(C)Cc1ccc(Cl)c(Cl)c1`, the viability loss activity score is -2.28%.
`Cc1cc(C)n(-c2ccc(-n3cccc3/C=C(/C#N)S(=O)(=O)c3ccccc3)cc2)n1`: the viability loss activity score is 1.25%.
To `C=CCC(c1cc(Cl)ccc1N)S(=O)(=O)c1ccc(C)cc1` (stereo not given) belongs 0.759%; to `Cc1ccccc1OC1C(=O)N(CCc2ccc(F)cc2)C1c1ccc2c(c1)OCO2` (stereo not given), 0.258%.
As to `Cc1ccc(-n2cc(-c3ccccc3)c3c(NN4CCOCC4)ncnc32)cc1Cl`, the viability loss activity score is 0.765%.
As to `Cc1c(C(=O)OC2CCCC2)[nH]c2c1C(=O)CCC2`, the viability loss activity score was -0.399%.
To `CCOC(=O)c1c(NC(=S)Nc2ccc(OC)cc2)sc2c1CC(C(C)C)OC2` (stereo not given) belongs 3.67%; to `O=c1cc(N2CCN(c3ccccc3)CC2)[nH]c(=O)n1-c1ccc(Cl)cc1`, 2.58%; to `CC1(C)Cc2c(cnn2-c2ccc(F)cc2)-c2nc3ccccc3nc21`, -0.68%.
`COc1ccc(/C=C2\SC(=O)N(c3ccc(C)cc3)C2=O)cc1`: the viability loss activity score is -2.92%.
As for `CCOc1cc(CNc2ccc(OC)cc2)ccc1OCC(=O)NC(C)(C)C`, the viability loss activity score was -0.358%.
Turning to `O=C1CSC(c2ccc(Cl)cc2)N1Nc1nc(Nc2ccccc2)nc(N2CCCCC2)n1` (stereo not given), the viability loss activity score is -7.31%.
